Screening results from PubChem BioAssay.
Compounds with a hit are over-represented: about 2.8% of the library has one in this group of screens.
DRD3 antagonist = antagonists of human D3 dopamine receptor. P35462. D3R cells, DiscoveRx beta-arrestin luminescence, antagonist mode; active compounds read low. max response, negative = inhibition, %. 360,000 tested, 2.5% active. AID 652054; in the data active = max response below about -50%
Target sequence (P35462 whole entry, looked up): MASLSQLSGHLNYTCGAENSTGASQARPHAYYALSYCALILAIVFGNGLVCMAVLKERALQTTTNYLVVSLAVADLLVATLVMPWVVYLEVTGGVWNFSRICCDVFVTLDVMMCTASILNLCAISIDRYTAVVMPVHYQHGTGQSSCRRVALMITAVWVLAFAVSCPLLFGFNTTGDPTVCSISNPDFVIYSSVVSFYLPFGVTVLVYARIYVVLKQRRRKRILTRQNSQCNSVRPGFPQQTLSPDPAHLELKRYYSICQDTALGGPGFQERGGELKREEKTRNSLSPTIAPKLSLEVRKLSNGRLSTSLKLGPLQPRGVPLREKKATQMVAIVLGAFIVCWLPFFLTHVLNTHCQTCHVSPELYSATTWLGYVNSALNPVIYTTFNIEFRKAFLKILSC
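Cells plated overnight at 1500 cells/well, then exposed to library compounds with dopamine controls for 90 minutes at 37 degrees C. DiscoveRx reagent added for 30–60 minutes at room temperature; luminescence read, quantitative HTS format.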
DRD3 agonist = D3 dopamine receptor (human) agonism; max activation, %; AID 652048; D3R DiscoveRx beta-arrestin cells, luminescence, 90 min; 410,000 tested, 0.58% active; in the data active = max activation above about 30%
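Agonist mode: compounds and dopamine controls were applied to plated cells for 90 min at 37 degrees C after an overnight attachment at 1500 cells/well. Luminescent read-out followed 30 - 60 minutes at room temperature with DiscoveRx detection reagent.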
Giardia kill = Giardia lamblia killing; Giardia lamblia trophozoite viability; 340,000 tested, 0.15% active; activity change, % at 7.66 µM, hits read low; in the data active = activity change below about -80%;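 note: parasites exposed to compound for two days anaerobically before the ATP read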
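Killing of trophozoites was scored by loss of ATP luminescence after a 48 hrs anaerobic exposure to compounds at 37 deg C, using 100 cells per well.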
B2AR arrestin = beta2AR (human) beta-arrestin recruitment activity | beta-arrestin recruitment to beta2AR, cell-based reporter | Potency, µM (series often up to 46.1 µM), actives largely listed as activators | 330,000 tested, 0.02% active; active = well fitted activation curve with a large enough effect; note: nearly all actives have a fitted effect of over 65% in size
Hits are given with their value; i = inactive; ? = inconclusive; nt = not tested or not shown.

SMILES | DRD3 antagonist | DRD3 agonist | Giardia kill | B2AR arrestin
Cc1cccnc1CCNCc1c(C(=O)N2C[C@@H](C)O[C@@H](C)C2)nc2ccc(Cl)cn12 | -63 | i | i | i
CC(C)(C)OC(=O)NCc1ccc(NC(=O)c2nc[nH]c2C(=O)N[C@@H](Cc2ccccc2)C(=O)OCc2ccccc2)cc1 | i | 31 | i | i
O=C(C1CCC(Cn2c(=O)c3sccc3n(Cc3ccccc3F)c2=O)CC1)N1CCOCC1 (stereo unspecified) | nt | i | nt | nt
O=c1[nH]c(CN2CCN(S(=O)(=O)/C=C/c3ccccc3)CC2)nc2ccccc12 | i | i | i | i
CCN(CC)Cc1c(C(=O)N/N=C/c2c(Cl)cccc2Cl)nnn1-c1nonc1N | i | 30.1 | i | i
O=C1NC[C@@H](c2ccccc2)OC(=O)[C@H](Cc2ccc(F)cc2)C/C=C\C[C@@H]1CC(=O)N(CCO)Cc1ccccc1 | -67.5 | i | i | i
CC(=O)NCC1(c2ccccc2)CCN(CCCC(=O)c2ccc(F)cc2)CC1 | -116 | i | nt | nt
O=C(N/N=C/c1cc([N+](=O)[O-])ccc1O)C1CCCCC1 | -88.0 | i | i | i
COC(=O)C1C(O)CCC2CN3CCc4c([nH]c5ccccc45)C3CC21 (stereo unspecified) | ? | i | i | i
Cc1ccccc1NC(=O)CCS(=O)(=O)c1ccc(Br)s1 | i | i | i | i
Clc1cccc(OCCCCN2CCCCC2)c1 | ? | i | i | i
COc1cc(Cl)c(CN2CCCC(CO)(Cc3ccccc3)C2)cc1OC (stereo unspecified) | i | i | i | i
O=C1C(Cl)=C(NC(=O)c2ccccc2)C(=O)C(Cl)=C1NC(=O)c1ccccc1 | -71 | i | i | i
CCC(CC)C(=O)Nc1ccc2nc(SCC(=O)N3CCCC3)sc2c1 | nt | i | nt | nt
O=C(NNc1ccccc1C(F)(F)F)c1sccc1Cl | nt | nt | i | nt
O=C(NCCCN1CCN(c2ccc(F)cc2)CC1)c1ccc2nc(Cc3ccccc3)oc2c1 | nt | i | nt | nt
COC(=O)c1[nH]c2cc(C)ccc2c1NC(=O)CN1CCc2cc(OC)c(OC)cc2C1 | -67 | i | i | i
O=C(Cn1c(=O)oc2cc(S(=O)(=O)N3CCCCCC3)ccc21)Nc1ccc(F)cc1F | nt | i | nt | nt
COc1ccccc1N1CCN(C(CNC(=O)C2CCCCC2)c2cccnc2)CC1 (stereo unspecified) | -71 | i | i | i
CCn1c(=O)cc(SCC(=O)NCCCN2CCN(c3ccc(F)cc3)CC2)c2ccccc21 | -68 | i | i | i
CC1=NN(C(N)=S)C(=O)C1N=Nc1ccc(C)c(Br)c1 (stereo unspecified) | i | i | i | i
O=NN(CCCl)C(=O)NC1CCCCC1 | nt | i | nt | nt
CCOC(=O)c1sc(NS(=O)(=O)c2ccccc2Cl)nc1C | -70.0 | i | i | i
COC(=O)c1[nH]c2ccc(C)cc2c1NC(=O)CN1CCN(c2ccccc2)CC1 | i | 36 | i | i
CC1(OC(=O)C2CCCC2)C(=O)C=C2C=C(c3ccsc3)N(c3ccccc3)C=C2C1=O (stereo unspecified) | i | i | i | i
SMILES | DRD3 antagonist | DRD3 agonist | Giardia kill | B2AR arrestin
COc1ccc(C[C@@H]2CN3C(=NC[C@@H]3Cc3ccc(O)cc3)N2C[C@H](C)NC(=O)CCC2CCCCC2)cc1 | i | i | i | ?
CCC(=O)N1CCN(c2ccc(Cl)cc2NC(=O)Cc2ccc(Cl)cc2)CC1 | i | i | i | i
CCN1C(=O)c2ccccc2S(=O)c2ccc(C(=O)NCc3ccc(OC)cc3)cc21 (stereo unspecified) | -51 | i | i | i
COc1ccc(OCCN(C)Cc2ccccc2)cc1 | ? | i | i | i
Cn1c(N)c(C(=O)COC(=O)c2cc(-c3ccco3)nc3ccccc23)c(=O)n(C)c1=O | i | i | i | i
O=C(Nc1cccc(Oc2ccccc2)c1)C1Cc2c(-c3ccc4c(c3)OCO4)ccnc2O1 (stereo unspecified) | i | i | nt | nt
CCC[C@@]1(CCc2ccccc2)CC(O)=C([C@H](CC)c2cccc(NS(=O)(=O)c3ccc(C(F)(F)F)cn3)c2)C(=O)O1 | nt | i | nt | nt
COc1ccc(OC)c(-c2cc(C(=O)Nc3c(C)nn(Cc4ccccc4)c3C)no2)c1 | i | 35.5 | i | i
CCCNC(=O)C1(C)CCN(Cc2cc(C(F)(F)F)ccc2Cl)C1 (stereo unspecified) | -57 | i | nt | nt
COc1ccc2c(c1)O[C@H](c1ccc3c(c1)OCO3)[C@@H](OC(=O)N[C@H]1CCCc3ccccc31)C2=O | i | 54 | i | i
Cc1ccc(F)cc1NC(=O)CCc1c(C)nn(-c2ccc(N3CCOCC3)nn2)c1C | nt | i | nt | nt
CCN1CCCC1CNC(=O)c1cc2ccc(OC)cc2[nH]1 (stereo unspecified) | i | i | i | i
CCCc1nc2ccccc2c(C(=O)OCC(=O)Nc2ccc(S(=O)(=O)N3CCOCC3)cc2)c1CC | i | 32 | i | i
CC(C)(C)OC(=O)C[C@@H]1C/C=C\C[C@@H](CC(=O)NCCO)C(=O)NC[C@@H](c2ccccc2)OC1=O | -63.2 | i | i | i
CCCc1cc(NCCOCCO)n2c(nc3ccccc32)c1C#N | -57 | i | nt | nt
COCCn1c(C)cc(C(=O)CSc2nc(C)nc3sc4c(c23)CCC4)c1C | i | 54 | i | nt
Cn1c(CN2CCCCC2)nc2cc(NS(=O)(=O)c3ccc(F)cc3)ccc21 | -73 | i | i | i
Cc1ncoc1C(=O)Nc1ccccc1C(N)=O | -99.6 | i | i | i
O=C(CSc1nnc(CNc2ccccc2)o1)N1CCc2ccccc21 | i | 44 | i | i
CCOc1ccc(Cl)cc1CNCCNCC(C)O (stereo unspecified) | -71 | i | i | i
C=C1CCN([C@@H](CC(C)C)C(=O)NCc2ccc(Cl)cc2)S(=O)(=O)c2ccccc21 | i | i | i | nt
O=[N+]([O-])c1ccc(N2CCN(CC3CCCCC3)CC2)cc1 | -58 | i | i | i
CCOc1ccc(NC(=O)c2nn(C)c3c2COc2ccccc2-3)cc1 | nt | 55 | nt | nt
O=C(c1nc[nH]c1C(=O)N1CCc2ccccc2C1)N1CCc2ccccc2C1 | i | 142 | i | i
O=C(NCCN1CCC(n2c(=O)[nH]c3ccccc32)CC1)c1ccc(F)c(F)c1 | -93 | i | nt | nt
SMILES | DRD3 antagonist | DRD3 agonist | Giardia kill | B2AR arrestin
CCOC(=O)c1c(C)[nH]c(C)c1S(=O)(=O)NCCN1CCN(c2ccccc2F)CC1 | -58 | i | i | i
COc1ccc(C(=O)N[C@H](C(=O)Nc2nc3c(s2)CCCC3)C(C)C)cc1 | i | i | i | i
COc1ccccc1CNC(=O)CCn1c(=O)c2cccn2c2cccnc21 | nt | i | nt | nt
CC(C)(C)c1ccccc1OCCOCCNCc1ccccc1 | -78 | i | i | i
O=C(Nc1ncccc1O)c1ccc2c(c1)OCCO2 | i | i | i | i
CC(C)NCC(O)c1ccc2ccccc2c1 (stereo unspecified) | i | i | i | nt
CCc1ccc(OCCCCN(C)Cc2ccccc2)cc1 | -71.3 | i | i | i
CCN(Cc1ccccc1)Cc1ccc(OCc2ccccc2)cc1 | -84.1 | i | i | i
CC(C)(C)OC(=O)N1CCC(c2c(C(=O)N3CCC(c4ccccc4)C3)cnn2-c2ccc(Cl)cc2)CC1 (stereo unspecified) | nt | i | nt | nt
Cc1ccc(Nc2c(-c3ccccn3)nc3cc(C)ccn23)cc1 | -88 | i | i | i
O=C(Nc1ccccc1)c1ccc[n+](Cc2ccc([N+](=O)[O-])cc2)c1 | -56.2 | i | i | i
Cc1cc(/C=N/NC(N)=S)c(C)n1-c1cccc(Cl)c1 | i | i | i | i
